What all share (assay): DAPPL (digital affinity profiling via proximity ligation, sequencing); 10 mM Tris-HCl pH 7.5, 50 mM NaCl, 1 mM DTT, 4% glycerol, room temperature, 30 min; GST-TFs on glutathione beads, 16-mer random dsDNA library, 0.1% formaldehyde crosslink after washing; high values mean tight binding
One test concerns the target T1, FEV (Homo sapiens, UniProt Q99581 1-238).
T1 sequence: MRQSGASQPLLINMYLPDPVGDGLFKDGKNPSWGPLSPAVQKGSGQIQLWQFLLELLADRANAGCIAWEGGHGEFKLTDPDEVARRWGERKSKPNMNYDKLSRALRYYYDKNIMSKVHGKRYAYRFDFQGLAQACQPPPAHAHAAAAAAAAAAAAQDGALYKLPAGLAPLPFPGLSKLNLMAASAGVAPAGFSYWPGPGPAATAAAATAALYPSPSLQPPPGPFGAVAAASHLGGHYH
The following applies: protein: recombinant; tags: N-terminal GST; dsDNA, one strand shown. The method, boiled down:
(§1)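 Beads coated with glutathione captured GST-fused human transcription factors that had been expressed in yeast, and the factors were then given DNA barcodes and pooled with a tag-only sample. The pools were incubated with 200 nmole of a random double-stranded 16-mer DNA library in Tris/NaCl/DTT/glycerol buffer for 30 min at room temperature, washed, crosslinked with 0.1% formaldehyde and proximity-ligated with BsaI/T4 ligase at 37 °C for 1 h. PCR amplification and Illumina NextSeq500 sequencing came last. Binding signal is each hexamer's read frequency for a factor divided by its frequency for the tag-only sample.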

A further test addresses ETV5 (Homo sapiens, UniProt P41161 1-510). The following applies: protein: recombinant; tags: N-terminal GST; dsDNA, one strand shown. In outline: as §1
The target of another test is HSF1 (Homo sapiens, UniProt Q00613 1-529). The following applies: protein: recombinant; tags: N-terminal GST; chain copies: 3; dsDNA, one strand shown. The method, boiled down:
as §1

The next test deals with T2, SPIC (Homo sapiens, UniProt Q8N5J4 1-248).
T2 sequence: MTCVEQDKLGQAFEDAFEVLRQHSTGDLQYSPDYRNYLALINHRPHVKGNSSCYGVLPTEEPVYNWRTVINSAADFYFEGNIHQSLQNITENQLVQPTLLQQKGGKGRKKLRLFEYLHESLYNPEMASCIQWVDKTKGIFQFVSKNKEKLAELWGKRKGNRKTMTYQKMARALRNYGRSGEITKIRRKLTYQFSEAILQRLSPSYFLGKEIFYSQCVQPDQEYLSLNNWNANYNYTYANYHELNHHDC
The following applies: protein: recombinant; tags: N-terminal GST; dsDNA, one strand shown. In outline:
as §1

The next test has as its target ELF4 (Homo sapiens, UniProt Q99607 1-663). The following applies: protein: recombinant; tags: N-terminal GST; dsDNA, one strand shown. The method, boiled down: as §1
The target of a further test is T3, ELK4 (Homo sapiens, UniProt P28324-2 1-405).
T3 sequence: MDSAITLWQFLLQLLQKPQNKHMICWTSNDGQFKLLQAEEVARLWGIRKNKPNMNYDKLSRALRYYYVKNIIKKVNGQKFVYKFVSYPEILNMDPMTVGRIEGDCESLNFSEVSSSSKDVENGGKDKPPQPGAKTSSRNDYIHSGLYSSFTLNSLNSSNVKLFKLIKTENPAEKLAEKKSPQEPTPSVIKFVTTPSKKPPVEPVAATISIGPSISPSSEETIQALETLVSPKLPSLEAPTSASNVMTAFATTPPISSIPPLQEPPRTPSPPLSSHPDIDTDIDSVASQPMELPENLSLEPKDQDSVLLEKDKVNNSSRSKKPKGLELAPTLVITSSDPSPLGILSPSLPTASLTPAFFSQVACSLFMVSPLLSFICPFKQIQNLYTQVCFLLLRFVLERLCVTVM
The following applies: protein: recombinant; tags: N-terminal GST; dsDNA, one strand shown. In outline:
as §1

In a further test the target is T4, ETV2 (Homo sapiens, UniProt O00321 1-342).
T4 sequence: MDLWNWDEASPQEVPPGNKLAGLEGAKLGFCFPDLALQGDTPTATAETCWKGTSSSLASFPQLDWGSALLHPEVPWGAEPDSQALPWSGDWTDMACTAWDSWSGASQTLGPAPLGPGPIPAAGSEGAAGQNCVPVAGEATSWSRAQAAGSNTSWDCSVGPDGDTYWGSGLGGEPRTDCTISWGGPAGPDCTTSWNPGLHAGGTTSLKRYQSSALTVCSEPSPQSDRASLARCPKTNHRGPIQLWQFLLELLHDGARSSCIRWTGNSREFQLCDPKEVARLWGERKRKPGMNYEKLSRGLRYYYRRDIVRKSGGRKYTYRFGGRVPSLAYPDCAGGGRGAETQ
The following applies: protein: recombinant; tags: N-terminal GST; dsDNA, one strand shown. In outline: as §1

For another test, the target named is T5, ELF3 (Homo sapiens, UniProt P78545 1-371).
T5 sequence: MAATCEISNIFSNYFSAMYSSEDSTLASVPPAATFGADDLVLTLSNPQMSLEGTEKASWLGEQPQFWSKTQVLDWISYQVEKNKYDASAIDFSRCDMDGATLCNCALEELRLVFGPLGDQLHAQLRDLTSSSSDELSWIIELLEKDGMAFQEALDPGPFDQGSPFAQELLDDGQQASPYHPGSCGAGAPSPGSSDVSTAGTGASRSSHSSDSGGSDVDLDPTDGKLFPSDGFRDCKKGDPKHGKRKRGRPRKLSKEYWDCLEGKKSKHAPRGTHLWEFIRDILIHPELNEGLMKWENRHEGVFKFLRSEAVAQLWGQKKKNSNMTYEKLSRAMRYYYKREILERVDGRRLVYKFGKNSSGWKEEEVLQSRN
The following applies: protein: recombinant; tags: N-terminal GST; dsDNA, one strand shown. In outline:
as §1

The target in the next test is CRX (Homo sapiens, UniProt O43186 1-299). The following applies: protein: recombinant; tags: N-terminal GST; dsDNA, one strand shown. The method, boiled down: as §1
CRX, sequence (O43186 whole entry): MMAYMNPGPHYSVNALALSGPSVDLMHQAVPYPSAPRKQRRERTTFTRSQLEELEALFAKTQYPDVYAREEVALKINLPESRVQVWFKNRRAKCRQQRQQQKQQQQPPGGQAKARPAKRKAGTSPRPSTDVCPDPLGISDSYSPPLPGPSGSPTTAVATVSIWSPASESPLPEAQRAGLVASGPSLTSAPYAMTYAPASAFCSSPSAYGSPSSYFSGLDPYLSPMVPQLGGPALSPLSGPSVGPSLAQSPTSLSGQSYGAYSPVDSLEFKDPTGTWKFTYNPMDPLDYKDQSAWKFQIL
The target in a further test is ETV1 (Homo sapiens, UniProt P50549 1-477). The following applies: protein: recombinant; tags: N-terminal GST; dsDNA, one strand shown. The method, boiled down:
as §1

A further test deals with T6, ERF (Homo sapiens, UniProt P50548 1-548).
T6 sequence: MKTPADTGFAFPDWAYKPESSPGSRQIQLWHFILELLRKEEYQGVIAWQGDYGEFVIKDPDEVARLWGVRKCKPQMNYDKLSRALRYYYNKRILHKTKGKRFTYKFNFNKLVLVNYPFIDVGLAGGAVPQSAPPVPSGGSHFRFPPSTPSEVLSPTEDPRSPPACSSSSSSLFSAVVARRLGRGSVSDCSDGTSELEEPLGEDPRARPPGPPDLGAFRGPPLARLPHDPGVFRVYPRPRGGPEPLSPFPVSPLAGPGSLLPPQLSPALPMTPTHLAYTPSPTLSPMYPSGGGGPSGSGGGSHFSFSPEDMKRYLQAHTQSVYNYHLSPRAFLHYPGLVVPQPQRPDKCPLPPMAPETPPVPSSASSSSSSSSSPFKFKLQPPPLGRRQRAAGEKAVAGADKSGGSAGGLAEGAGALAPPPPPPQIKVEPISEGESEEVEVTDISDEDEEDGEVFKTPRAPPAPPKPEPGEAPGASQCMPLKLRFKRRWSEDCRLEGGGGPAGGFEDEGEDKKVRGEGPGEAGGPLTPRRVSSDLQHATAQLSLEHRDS
The following applies: protein: recombinant; tags: N-terminal GST; dsDNA, one strand shown. In outline: as §1

The next test concerns the target T7, ETV3L (Homo sapiens, UniProt Q6ZN32 1-361).
T7 sequence: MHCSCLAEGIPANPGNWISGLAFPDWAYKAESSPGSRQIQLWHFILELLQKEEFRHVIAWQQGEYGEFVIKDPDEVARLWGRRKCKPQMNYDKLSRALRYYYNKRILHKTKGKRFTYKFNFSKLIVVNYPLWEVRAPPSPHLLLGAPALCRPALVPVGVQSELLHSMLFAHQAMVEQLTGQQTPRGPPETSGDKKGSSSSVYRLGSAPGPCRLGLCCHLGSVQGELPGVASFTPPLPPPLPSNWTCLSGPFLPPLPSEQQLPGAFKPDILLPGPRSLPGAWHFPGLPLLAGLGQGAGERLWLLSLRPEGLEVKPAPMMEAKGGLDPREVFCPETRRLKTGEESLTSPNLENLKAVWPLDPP
The following applies: protein: recombinant; tags: N-terminal GST; dsDNA, one strand shown. In outline:
as §1

For a further test, the target named is T8, ETS2 (Homo sapiens, UniProt P15036 1-469).
T8 sequence: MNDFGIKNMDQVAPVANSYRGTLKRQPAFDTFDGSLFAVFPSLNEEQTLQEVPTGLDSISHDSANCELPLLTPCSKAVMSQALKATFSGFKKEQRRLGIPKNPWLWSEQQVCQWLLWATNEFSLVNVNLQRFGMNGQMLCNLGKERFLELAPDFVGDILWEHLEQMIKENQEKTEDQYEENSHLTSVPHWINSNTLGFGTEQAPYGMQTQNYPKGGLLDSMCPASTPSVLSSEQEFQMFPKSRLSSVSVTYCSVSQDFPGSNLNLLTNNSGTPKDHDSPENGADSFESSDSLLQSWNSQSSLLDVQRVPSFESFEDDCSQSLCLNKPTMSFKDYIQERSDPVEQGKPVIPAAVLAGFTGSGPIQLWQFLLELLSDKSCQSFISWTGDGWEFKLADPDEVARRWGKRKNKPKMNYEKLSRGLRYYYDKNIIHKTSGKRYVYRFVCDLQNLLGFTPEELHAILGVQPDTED
The following applies: protein: recombinant; tags: N-terminal GST; dsDNA, one strand shown. In outline:
as §1

For the next test, the target named is T9, SPDEF (Homo sapiens, UniProt O95238 1-335).
T9 sequence: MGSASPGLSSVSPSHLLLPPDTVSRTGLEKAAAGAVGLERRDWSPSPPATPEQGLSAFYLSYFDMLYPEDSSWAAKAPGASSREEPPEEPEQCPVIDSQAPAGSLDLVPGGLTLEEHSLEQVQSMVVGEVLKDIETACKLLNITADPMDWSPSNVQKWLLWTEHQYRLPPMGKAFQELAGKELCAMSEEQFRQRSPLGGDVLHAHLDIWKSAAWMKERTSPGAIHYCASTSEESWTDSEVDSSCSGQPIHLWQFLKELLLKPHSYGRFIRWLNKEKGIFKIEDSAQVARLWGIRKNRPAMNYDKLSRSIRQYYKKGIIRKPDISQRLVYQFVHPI
The following applies: protein: recombinant; tags: N-terminal GST; dsDNA, one strand shown. In outline: as §1

The target of the next test is T10, ETV7 (Homo sapiens, UniProt Q9Y603 1-341).
T10 sequence: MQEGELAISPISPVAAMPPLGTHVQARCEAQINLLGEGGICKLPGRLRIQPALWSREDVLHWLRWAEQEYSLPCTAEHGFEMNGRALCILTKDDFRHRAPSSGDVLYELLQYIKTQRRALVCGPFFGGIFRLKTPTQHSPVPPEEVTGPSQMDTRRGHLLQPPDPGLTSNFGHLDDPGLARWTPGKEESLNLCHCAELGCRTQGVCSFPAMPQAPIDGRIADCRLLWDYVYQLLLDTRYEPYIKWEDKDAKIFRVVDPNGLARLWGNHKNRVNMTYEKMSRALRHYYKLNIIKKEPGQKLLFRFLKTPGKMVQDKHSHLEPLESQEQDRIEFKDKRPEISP
The following applies: protein: recombinant; tags: N-terminal GST; dsDNA, one strand shown. The method, boiled down: as §1

The target of the next test is T11, ELF5 (Homo sapiens, UniProt Q9UKW6-2 1-255).
T11 sequence: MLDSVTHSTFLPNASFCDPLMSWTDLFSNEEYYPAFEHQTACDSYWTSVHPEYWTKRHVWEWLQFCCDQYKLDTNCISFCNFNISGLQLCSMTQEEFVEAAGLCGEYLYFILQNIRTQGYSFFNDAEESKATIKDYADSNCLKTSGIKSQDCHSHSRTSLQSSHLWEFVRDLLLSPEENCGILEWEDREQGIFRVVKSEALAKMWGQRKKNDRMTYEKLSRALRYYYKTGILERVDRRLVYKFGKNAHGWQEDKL
The following applies: protein: recombinant; tags: N-terminal GST; dsDNA, one strand shown. The method, boiled down: as §1

For the next test, the target named is T12, ETV3 (Homo sapiens, UniProt P41162-2 1-143).
T12 sequence: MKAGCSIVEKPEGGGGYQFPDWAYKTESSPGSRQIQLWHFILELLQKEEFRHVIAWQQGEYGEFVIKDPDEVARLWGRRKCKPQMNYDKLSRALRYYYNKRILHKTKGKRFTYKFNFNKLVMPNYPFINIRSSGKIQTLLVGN
The following applies: protein: recombinant; tags: N-terminal GST; dsDNA, one strand shown. The method, boiled down:
as §1

The next test deals with ETV6 (Homo sapiens, UniProt P41212 1-452). The following applies: protein: recombinant; tags: N-terminal GST; dsDNA, one strand shown. In outline:
as §1

ETV1, sequence (P50549 whole entry): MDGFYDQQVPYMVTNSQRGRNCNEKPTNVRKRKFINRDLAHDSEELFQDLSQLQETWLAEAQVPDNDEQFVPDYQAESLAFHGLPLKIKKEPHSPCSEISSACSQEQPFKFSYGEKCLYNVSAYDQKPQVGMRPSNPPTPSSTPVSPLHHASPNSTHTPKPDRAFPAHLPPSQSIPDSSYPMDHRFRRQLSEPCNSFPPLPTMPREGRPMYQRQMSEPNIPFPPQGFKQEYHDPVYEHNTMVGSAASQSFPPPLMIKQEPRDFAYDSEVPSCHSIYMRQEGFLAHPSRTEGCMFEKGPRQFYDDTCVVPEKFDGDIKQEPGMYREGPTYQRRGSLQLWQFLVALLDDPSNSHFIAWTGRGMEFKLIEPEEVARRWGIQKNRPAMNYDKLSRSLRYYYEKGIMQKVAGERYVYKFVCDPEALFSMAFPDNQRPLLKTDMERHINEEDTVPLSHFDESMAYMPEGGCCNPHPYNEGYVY
HSF1, sequence (Q00613 whole entry): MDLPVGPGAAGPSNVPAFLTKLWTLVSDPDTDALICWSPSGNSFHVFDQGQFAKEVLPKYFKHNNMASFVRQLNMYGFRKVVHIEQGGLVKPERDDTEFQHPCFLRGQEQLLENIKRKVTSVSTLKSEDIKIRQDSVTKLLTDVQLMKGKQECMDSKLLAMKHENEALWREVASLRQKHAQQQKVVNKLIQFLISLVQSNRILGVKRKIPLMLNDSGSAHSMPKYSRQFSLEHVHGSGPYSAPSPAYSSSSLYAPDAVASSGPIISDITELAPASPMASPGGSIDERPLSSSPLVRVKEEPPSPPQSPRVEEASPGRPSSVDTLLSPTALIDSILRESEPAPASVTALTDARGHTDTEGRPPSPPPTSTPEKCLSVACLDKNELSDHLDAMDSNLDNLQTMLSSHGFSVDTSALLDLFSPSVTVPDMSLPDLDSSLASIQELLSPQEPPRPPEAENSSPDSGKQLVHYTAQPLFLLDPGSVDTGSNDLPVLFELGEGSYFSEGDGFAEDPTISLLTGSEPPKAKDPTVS
ELF4, sequence (Q99607 whole entry): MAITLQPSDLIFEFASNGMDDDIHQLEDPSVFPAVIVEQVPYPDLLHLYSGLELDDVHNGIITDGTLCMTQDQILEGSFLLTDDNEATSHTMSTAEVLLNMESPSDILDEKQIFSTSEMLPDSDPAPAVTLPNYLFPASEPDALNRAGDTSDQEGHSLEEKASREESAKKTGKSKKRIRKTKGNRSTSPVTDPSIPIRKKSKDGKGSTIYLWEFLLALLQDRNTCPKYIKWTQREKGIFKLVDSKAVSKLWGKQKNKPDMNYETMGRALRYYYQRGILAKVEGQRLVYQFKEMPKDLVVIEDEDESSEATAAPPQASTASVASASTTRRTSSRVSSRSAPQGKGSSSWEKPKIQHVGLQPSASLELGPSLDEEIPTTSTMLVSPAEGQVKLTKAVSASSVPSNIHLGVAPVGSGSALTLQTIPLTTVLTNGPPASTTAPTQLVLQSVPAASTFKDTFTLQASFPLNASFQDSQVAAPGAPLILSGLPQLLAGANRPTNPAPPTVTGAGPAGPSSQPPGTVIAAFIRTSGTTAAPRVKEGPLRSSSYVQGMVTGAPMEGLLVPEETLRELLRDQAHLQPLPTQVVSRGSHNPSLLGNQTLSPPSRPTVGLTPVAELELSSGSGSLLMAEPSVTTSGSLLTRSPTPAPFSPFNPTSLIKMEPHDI
ETV6, sequence (P41212 whole entry): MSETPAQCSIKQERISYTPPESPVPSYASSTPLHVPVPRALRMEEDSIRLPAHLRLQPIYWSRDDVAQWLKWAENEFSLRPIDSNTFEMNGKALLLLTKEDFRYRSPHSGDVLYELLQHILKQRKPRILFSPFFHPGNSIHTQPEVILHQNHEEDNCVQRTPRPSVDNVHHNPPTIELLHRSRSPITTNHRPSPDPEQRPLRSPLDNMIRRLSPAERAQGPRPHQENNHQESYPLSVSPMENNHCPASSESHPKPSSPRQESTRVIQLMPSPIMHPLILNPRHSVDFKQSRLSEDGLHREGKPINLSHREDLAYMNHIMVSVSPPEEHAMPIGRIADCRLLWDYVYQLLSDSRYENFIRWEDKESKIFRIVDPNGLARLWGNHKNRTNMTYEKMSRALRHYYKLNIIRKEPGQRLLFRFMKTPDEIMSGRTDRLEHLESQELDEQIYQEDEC
ETV5, sequence (P41161 whole entry): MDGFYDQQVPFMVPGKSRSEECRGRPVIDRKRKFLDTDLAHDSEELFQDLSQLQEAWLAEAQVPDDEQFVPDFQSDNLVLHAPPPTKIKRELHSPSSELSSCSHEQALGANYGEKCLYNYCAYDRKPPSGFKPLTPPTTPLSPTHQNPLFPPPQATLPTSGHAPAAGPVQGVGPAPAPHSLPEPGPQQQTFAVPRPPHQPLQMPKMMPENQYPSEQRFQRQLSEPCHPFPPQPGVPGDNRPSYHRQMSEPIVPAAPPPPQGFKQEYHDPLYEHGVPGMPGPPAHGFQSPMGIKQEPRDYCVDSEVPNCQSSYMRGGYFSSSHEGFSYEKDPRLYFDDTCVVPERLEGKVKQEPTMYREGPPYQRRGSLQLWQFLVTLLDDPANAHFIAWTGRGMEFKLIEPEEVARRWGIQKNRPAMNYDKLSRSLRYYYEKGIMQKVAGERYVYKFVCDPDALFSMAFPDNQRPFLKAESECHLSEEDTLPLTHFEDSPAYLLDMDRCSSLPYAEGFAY

Regarding ACTTTG, the binding signal in the test with FEV was 1.13 fold enrichment (6-mer frequency, TF over GST control); with ETV5, 1.3 fold enrichment (6-mer frequency, TF over GST control); in the test with HSF1, 1.14 fold enrichment (6-mer frequency, TF over GST control); in the test with SPIC it was 1.33 fold enrichment (6-mer frequency, TF over GST control); with ELF4, 1.29 fold enrichment (6-mer frequency, TF over GST control); with ELK4 it was 1.22 fold enrichment (6-mer frequency, TF over GST control). In addition, the binding signal in the test with ETV2 is 1.39 fold enrichment (6-mer frequency, TF over GST control); with ELF3, 1.28 fold enrichment (6-mer frequency, TF over GST control); with CRX it was 1.18 fold enrichment (6-mer frequency, TF over GST control); in the test with ETV1, 1.21 fold enrichment (6-mer frequency, TF over GST control); with ERF, 1.25 fold enrichment (6-mer frequency, TF over GST control); in the test with ETV3L it was 1.2 fold enrichment (6-mer frequency, TF over GST control). Besides, the binding signal with ETS2 was 1.18 fold enrichment (6-mer frequency, TF over GST control); with SPDEF, 1.14 fold enrichment (6-mer frequency, TF over GST control); in the test with ETV7 it was 1.11 fold enrichment (6-mer frequency, TF over GST control); with ELF5, 1.25 fold enrichment (6-mer frequency, TF over GST control); with ETV3, 1.42 fold enrichment (6-mer frequency, TF over GST control); in the test with ETV6, 1.18 fold enrichment (6-mer frequency, TF over GST control).

The values above are taken from article PMC7862700, “An all-to-all approach to the identification of sequence-specific readers for epigenetic DNA modifications on cytosine”.
